# A selection: hits, their analogues and other compounds. The true share with any hit is near 1.8%.
# UHRF1 binding: UHRF1 methylated DNA binding inhibitors, primary screen, counter-screen for MBD2 inhibitor project, biochemical, TR-FRET, human UHRF1, single concentration. inhibition, % at 4.4 µM. UHRF1 binding to methylated oligo. AID 687016, 2013. 0.75% of 370,000 active. E3 ubiquitin-protein ligase UHRF1 (Homo sapiens), Q96T88; in the data active means inhibition above about 21%;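 further: UHRF1 SRA domain binding a hemimethylated CpG hairpin DNA probe; 0% = median of test compound wells and 100% = reference inhibitor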
# MBD2 DNA inh: inhibitors of MBD2 binding to methylated DNA, primary screen, biochemical, TR-FRET, DNA-binding domain, human; Methyl-CpG-binding domain protein 2 (Homo sapiens), Q9UBB5; MBD2 binding to methylated oligonucleotide; inhibition, % at 4.4 µM; 0.31% of 370,000 active; AID 686964, 2013; in the data active means inhibition above about 13%
# Target sequence (Q9UBB5 whole entry, looked up, the tested form may be a part): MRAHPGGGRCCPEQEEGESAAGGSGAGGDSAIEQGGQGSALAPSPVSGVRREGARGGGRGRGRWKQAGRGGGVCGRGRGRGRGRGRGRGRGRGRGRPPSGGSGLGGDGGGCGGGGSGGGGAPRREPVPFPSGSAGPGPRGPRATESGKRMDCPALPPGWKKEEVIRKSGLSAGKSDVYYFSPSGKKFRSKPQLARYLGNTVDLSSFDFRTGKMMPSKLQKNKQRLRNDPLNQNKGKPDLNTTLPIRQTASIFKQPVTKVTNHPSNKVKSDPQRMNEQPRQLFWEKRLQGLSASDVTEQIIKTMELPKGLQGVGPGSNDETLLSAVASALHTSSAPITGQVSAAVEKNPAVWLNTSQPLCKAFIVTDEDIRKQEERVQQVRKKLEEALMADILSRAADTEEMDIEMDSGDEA
# Neddyl block: inhibitors of cullin neddylation, primary screen, biochemical, TR-FRET, uHTS, NAE and Ubc12; calls only at 25 µM; AID 651699, 2012; 0.58% of 360,000 active; in the data active means inhibition above about 36%
# UBC13 polyUb: UBC13 polyubiquitin chain formation inhibitors, primary screen, biochemical, TR-FRET, uHTS; Ubiquitin-conjugating enzyme E2 N (Homo sapiens), P61088; AID 485273, 2010; 0.47% of 330,000 active; inhibition, % at 20 µM; in the data active means inhibition above about 45%, passing the limit was not always enough
# Neddyl conf: blockade of NEDD8 conjugation to cullin – biochemical, TR-FRET, single concentration, confirmation; TR-FRET cullin neddylation biochemical assay; calls only at 25 µM; 13% of 1,800 active; AID 652217, 2013; shares compounds with Neddyl block; in the data active means inhibition above about 40%;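 further: neddylation substrate is the cullin 1 ring ligase complex with SKP2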
# * = called active by the depositor; i = inactive; ? = inconclusive; . = no result shown; + = active, no number.
SMILES,UHRF1 binding,MBD2 DNA inh,Neddyl block,UBC13 polyUb,Neddyl conf
O=C(Nc1ccccc1)c1cccc(C(=O)Nc2ccccc2)n1,-1,1,+,-8,i
CC(=O)Nc1nonc1-c1nc2ccccc2n1CCC#N,1,2,+,1,i
COc1ccc(/C(C)=N/NC(=O)c2ccc(CSc3cccc4cccnc34)cc2)cc1OC,-4,-1,+,13,i
COc1ccc(OC)c(S(=O)(=O)N2CCC3(CC2)OCCN3S(=O)(=O)c2cccs2)c1,5,-3,i,0,.
CCCCn1c2nc3ccccc3nc2c2c(=O)n(CC(C)C)cnc21,-1,-2,+,.,i
Cc1ccc(CN2C(=O)CCSc3ccc(Cl)cc32)cc1,2,1,i,-4,.
Cc1onc(-c2ccccc2)c1C(=O)N1CCN(Cc2ccc3c(c2)OCO3)CC1,0,-1,i,0,.
COc1ccc([C@@H]2CC(=O)c3c(O)cc(O[C@@H]4OC(CO[C@@H]5OC(C)[C@H](O)[C@H](O)C5O)[C@@H](O)[C@@H](O)C4O)cc3O2)cc1O (some centres undefined),1,0,i,-10,.
Cc1cc(C)n(-c2ccc3nnc(C)n3n2)n1,24*,7,+,4,i
COc1ccc(/C=C/C(=O)NC2CCS(=O)(=O)C2)cc1 (centres undefined),-6,-2,i,2,.
c1cc2c3c(cccc3c1)-c1cnccc1-2,-13,-3,+,.,+
O=C(N/N=C/c1c[nH]c2ccccc12)c1cc(Cl)ccc1O,-1,4,+,3,i
CCOC(=O)c1sc(NC(=O)CCN2CCCCCC2)c(C(=O)OCC)c1C,-3,2,i,5,.
COc1ccc(-c2csc(NC(=O)c3cc(-c4cccs4)nc4ccccc34)n2)c(OC)c1,-1,0,+,-19,i
Cc1ccc(CN2CCN(Cc3ccccc3)C(CCO)C2)s1 (centres undefined),0,7,i,2,.
Cc1ccc(-n2nc(C)c(/C=N/n3c(C)n[nH]c3=S)c2Cl)cc1,-1,2,+,-8,i
CCC(=O)N(Cc1ccco1)Cc1cc2cc3c(cc2[nH]c1=O)OCO3,-2,0,+,-8,i
COc1ccc(-c2sc(Nc3cccc4ccccc34)n[n+]2C)c(C)c1C,2,0,+,.,i
Cc1cc(NC(=O)COC(=O)COc2ccc(C(=O)c3ccccc3)cc2)no1,0,1,i,2,.
c1nc2sc3c(c2c2nnnn12)CCC3,-1,1,+,8,i
COc1cccc(C(=O)NNC(=O)C2CC(C)=C(C)CC2C(=O)O)c1 (centres undefined),-1,0,i,2,.
CCCCN(CCCC)C1=Nc2ccccc2N/C1=C(/C#N)C(=O)OCC,-2,-3,+,-9,i
CC1=C(C#N)C(c2ccc3ncccc3c2)C(C#N)=C(C)N1,28*,8,i,12,.
CCN(CC)S(=O)(=O)c1cc(NC(=O)CSc2n[nH]c(N)n2)ccc1C,0,-3,i,1,.
CCOc1ccc(C(C(=O)NCC2CCCO2)N(C(=O)c2snc(C(N)=O)c2N)c2ccc(F)cc2)cc1 (centres undefined),0,3,.,17,.
SMILES,UHRF1 binding,MBD2 DNA inh,Neddyl block,UBC13 polyUb,Neddyl conf
CC(OC(=O)C1=NN(c2ccccc2)C(=O)CC1)C(=O)NC1CCCCC1C (centres undefined),48*,1,i,6,.
CC(Oc1nc2c(c(=O)n(C)c(=O)n2C)n1C)C1CCCCC1 (centres undefined),0,0,i,.,.
O=C(COc1ccc2c3c(c(=O)oc2c1)CCC3)NCCN1CCOCC1,0,1,i,-1,.
CC=C1OC(n2cnc3c(N)ncnc32)C(O)C1O (centres undefined),1,3,+,.,i
O=C(O)c1cc([N+](=O)[O-])ccc1NCc1ccccc1Cl,1,-5,i,1,.
Clc1ccc(-c2cn3ccccc3n2)cc1,-4,3,+,0,i
COC(=O)C1=C(C)N(CC2CC2)C(=NCc2cc(OC)c(OC)c(OC)c2)N[C@H]1c1ccccc1,.,.,i,4,.
COc1cccc(N(C(=O)c2snc(C(N)=O)c2N)C(C(=O)NCC2CCCO2)c2ccc(F)cc2)c1 (centres undefined),0,1,+,23,i
CC(C)C[C@@H](CN1CCCC1CN1C(=S)NC[C@@H]1Cc1ccccc1)N1C[C@H](Cc2ccccc2)N(CCc2ccccc2)C1=S (some centres undefined),-2,-1,i,.,.
Cc1cc(/C=C(\C#N)C(=O)Nc2ccccc2F)c(C)[nH]1,5,-3,i,2,.
COc1ccc(CC(=O)Nc2cccc(Cl)c2C)cc1S(=O)(=O)N1CCOCC1,-1,1,i,-5,.
COc1ccc2[nH]c(C(=O)O)c(NS(=O)(=O)c3ccc(C)c(C)c3)c2c1,-3,-3,+,1,i
COc1ccccc1N1CCN(CC(O)c2ccc3cc[nH]c3c2)CC1 (centres undefined),-1,-2,+,9,i
CNC(=O)CN1C(=O)NC2(CCc3ccccc3C2)C1=O (centres undefined),3,3,i,20,.
CCOC(=O)N1CCN(CC(O)c2ccc3cc[nH]c3c2)CC1 (centres undefined),-1,-3,i,11,.
O=C(CSc1nnc(Nc2ccccc2)s1)NCCN1C(=O)CSC1=O,8,7,i,6,.
COc1cc(C(=O)Nc2ccc3c(c2)C(=O)N(CCC(=O)O)C3=O)cc(OC)c1OC,7,1,i,3,.
CN(Cc1ccccc1)C(=O)CN1C(=O)c2ccc([N+](=O)[O-])cc2C1=O,1,4,i,-11,.
O=c1c2c(nc3c(-c4cccc(Br)c4)c[nH]n13)CCCC2,-3,-3,+,-2,i
CCOCc1c(C(=O)NCc2ccccc2CN2CCCC2)oc2ccccc12,2,-3,i,-7,.
CCSc1nnc(-c2ccc(S(=O)(=O)N3CCCC3)cc2)n1C,5,-1,+,-11,i
COc1ccc(-c2[nH]c(-c3cccc(OC)c3)nc2SCC(=O)NCc2ccco2)cc1,-1,-4,+,1,i
COc1ccc(S(=O)(=O)N=Nc2c(O)[nH]c3ccccc23)cc1,46*,13*,i,-10,.
CC(C)NC(=S)N=Nc1c(O)[nH]c2ccc([N+](=O)[O-])cc12,-7,-6,i,?,.

# Screening data as filed in PubChem.
